RE007 growth inh – less growth of the S. pombe RE007 Vpr strain | S. pombe RE007 Vpr strain, BacTiter-Glo ATP luminescence, 24 h | 360,000 compounds, 0.21% hits | Potency, µM (highest dose often 92.2 µM), usual class: inhibitors | AID 651644; active means well fitted falling curve with a large enough effect; inconclusive means small, poorly fitted or top-dose-only effect; inactive means no such curve, though single readings can be large or run the other way; further: nearly all actives have a fitted effect of over 50% in size
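Fission yeast RE007 carrying one integrated HIV-1 vpr copy, seeded at OD 0.01 in PMG+AL medium with 23 nL pinned compound. Grown 24 h at 30 degrees; viability read by BacTiter-Glo luminescence after 5 min.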
FMDV antiviral – foot and mouth disease virus antiviral activity. FMDV antiviral cell-based qHTS. Potency, µM (highest dose often 57.9 µM), most hits filed as inhibitors. 410,000 compounds, 1.2% hits. AID 1159524; calls by dose curve; tested in HEK293T cells; further: read-out not given here; nearly all actives have a fitted effect of over 45% in size
Sm TGR block – blocks Schistosoma mansoni thioredoxin glutathione reductase; Q962Y6; Potency, µM (highest dose often 114 µM), usual class: inhibitors; purified TGR, DTNB reduction, TNB absorbance 405 nm; 360,000 compounds, 3% hits; further: nearly all actives have a fitted effect of over 60% in size
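TGR 20 nM + NADPH 100 uM (dispensed conc.), cpd preinc 15 min RT; start with NADPH (500 uM addition) then DTNB (15 mM addition). Kinetic TNB absorbance, 405 nm filter. Four-parameter Hill fit across titration.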
FBPA Giardia inh – blocks Giardia fructose-bisphosphate aldolase activity | A8B2U2 | purified Giardia FBPA | Potency, µM (series often up to 59.6 µM), most hits filed as inhibitors | 290,000 compounds, 0.71% hits | AID 2451; further: nearly all actives have a fitted effect of over 55% in size
Target sequence (A8B2U2 whole entry, looked up): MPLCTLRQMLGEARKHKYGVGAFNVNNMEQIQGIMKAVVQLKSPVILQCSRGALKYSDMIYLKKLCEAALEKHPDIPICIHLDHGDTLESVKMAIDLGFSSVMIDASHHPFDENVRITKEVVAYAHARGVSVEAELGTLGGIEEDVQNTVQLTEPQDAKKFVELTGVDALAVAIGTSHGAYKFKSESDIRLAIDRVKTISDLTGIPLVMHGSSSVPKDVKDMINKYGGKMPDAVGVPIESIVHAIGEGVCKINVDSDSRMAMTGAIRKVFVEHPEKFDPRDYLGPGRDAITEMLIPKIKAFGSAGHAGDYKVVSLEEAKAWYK
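Giardia FBPA (40 nM reagent) was preincubated 10 min at RT with compound (up to 57.5 uM final), then substrate plus GAPDH/TPI/NAD/arsenate coupling system with diaphorase/resazurin was added; resorufin fluorescence (525/598 nm) was read after 20 min.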
TbPYK inhibitor – inhibitors of Trypanosoma brucei pyruvate kinase | Q57TT1 | TbPYK enzyme, Kinase-Glo Plus ATP luminescence, 45 min | Potency, µM (doses to about 76.8 µM), most hits filed as inhibitors | 410,000 compounds, 0.12% hits; further: nearly all actives have a fitted effect of over 50% in size
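In this concentration-response screen, enzyme-free wells defined baseline while DMSO plates tracked drift. Each reaction combined TbPYK, substrate, compound and 130 uM ADP for 45 min at room temperature. Kinase-Glo Plus luminescence gave the signal.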
HCMV antiviral – inhibitors of human cytomegalovirus; HFF cells, HCMV-luciferase reporter, 72 h; hits give low values; activity change, negative = inhibition, % at 57.5 µM; 410,000 compounds, 4.5% hits; AID 1259415; in the data active means activity change below about -60%; inconclusive means no clear call, values can overlap the other calls; inactive means above about -39%
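Two-dose cell screen: HFF monolayers treated with compounds and infected with luciferase-expressing HCMV at 1 PFU/cell, 72 h at 37C, then lysed for luciferase measurement.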
Large screens that a line does not name were inactive. A selection: hits, their analogues and other compounds. The true share with any hit is near 7.7%. Unless noted, the call rests on the fitted dose curve; in most records, active means well fitted curve in the direction sought with a large enough effect; inconclusive means small, poorly fitted or top-dose-only effect, or another doubt; inactive means no such curve, though single readings can be large; an effect the other way counts as inactive or inconclusive.

COc1ccc(OC)c(S(=O)(=O)N2CCCc3ccccc32)c1	HCMV antiviral -102.0
COc1ccc(N2CCN(C(CNC(=O)C(=O)NCCc3ccccc3)c3cccnc3)CC2)cc1 (stereo unspecified)	none (no result: RE007 growth inh, FBPA Giardia inh)
Oc1ccc(Br)cc1/C=N/NC(=S)NCCc1ccccc1	RE007 growth inh inconclusive
Cc1ccc(CNS(=O)(=O)c2cc(C(=O)Nc3ccc(C(C)C)cc3)ccc2F)cc1	none (no result: RE007 growth inh, FBPA Giardia inh)
O=S(=O)(N1CCCCC1)n1nnc2cc3ccccc3cc21	none (no result: RE007 growth inh, FMDV antiviral, Sm TGR block, FBPA Giardia inh, TbPYK inhibitor)
CCN(CC)c1nn2c(=O)c(C(=O)NCCc3ccc(C)cc3)cnc2s1	FMDV antiviral inconclusive, HCMV antiviral -64 (no result: RE007 growth inh, FBPA Giardia inh)
CCOc1ccc(S(=O)(=O)NCCC(=O)N2CCN(c3ccccc3O)CC2)cc1	none (no result: FBPA Giardia inh)
CCCCNc1nc(Oc2ccc(OCC(N)=O)nn2)nc(N2CCOCC2)n1	none (no result: RE007 growth inh, FBPA Giardia inh)
O=C(C1CCC1)N1CCc2cc(S(=O)(=O)Nc3ccc4c(c3)OCO4)ccc21	HCMV antiviral -72
CCOC(=O)c1[nH]c(=S)n(-c2ccccc2)c1C(=O)OCC	TbPYK inhibitor 2.5µM (no result: Sm TGR block, FBPA Giardia inh)
Cc1ccc(-c2csc3ncnc(Sc4nnc(CN5CCCCCC5=O)o4)c23)cc1	FMDV antiviral 14µM, HCMV antiviral -70
Cc1ccc(-n2nc3c(=O)n(C(C)C(=O)O)nc(C)c3c2C)cc1 (stereo unspecified)	none (no result: RE007 growth inh, FBPA Giardia inh)
CC(=O)c1c(C)[nH]c(C(=O)Nc2ccc(Cl)c(S(=O)(=O)N3CCOCC3)c2)c1C	FMDV antiviral 22µM
CCOc1ccc(NC(=O)C[n+]2ccc(N(C)C)cc2)cc1	HCMV antiviral -97.2
COc1ccc(C2=Nc3ccccc3N(C(=O)c3ccc4ncccc4c3)C2C(=O)NC(C)(C)C)cc1 (stereo unspecified)	none (no result: Sm TGR block, FBPA Giardia inh, TbPYK inhibitor)
O=C(COC(=O)CCN1C(=O)/C(=C\C=C\c2ccccc2)SC1=S)Nc1ccc(Br)cc1	FMDV antiviral inconclusive, HCMV antiviral -74 (no result: Sm TGR block)
CCOc1ccc(N2C(=O)CNC2=S)cc1	none
O=C(c1c[nH]c(C(=O)C(Cl)(Cl)Cl)c1)c1c(F)cccc1F	HCMV antiviral -80
COc1ccc(OC)c(/C=N/NC(=O)CCc2c(C)n[nH]c2C)c1	none
N#Cc1ccc(-c2ccc(OCC(=O)Nc3cccnc3)cc2)cc1	FMDV antiviral inconclusive, HCMV antiviral -69 (no result: FBPA Giardia inh)
Cc1ccc(-n2c(O)c(/C=N/Nc3ccc(S(=O)(=O)N4CCOCC4)cc3[N+](=O)[O-])c3ccccc3c2=O)c(C)c1	FMDV antiviral 10µM, HCMV antiviral -98
Cc1[nH]n(-c2ccccc2)c(=O)c1C=Nc1cccc2cccnc12	HCMV antiviral -63
COc1cccc(C(=O)NCc2cn3cccc(C)c3n2)c1	none (no result: RE007 growth inh, FBPA Giardia inh)
CCC(=O)OCCNc1cc(Sc2nc3ccccc3[nH]2)c2nonc2c1[N+](=O)[O-]	FMDV antiviral inconclusive, Sm TGR block 0.562µM, FBPA Giardia inh inconclusive
CC(C)c1cccc2nc3c(c([Si](C)(C)C)c12)Cn1c-3cccc1=O	none (no result: RE007 growth inh, FMDV antiviral, Sm TGR block, TbPYK inhibitor, HCMV antiviral)
CCCc1nc2oc3c(NCCOCCO)ncnc3c2c2c1COC(C)(C)C2	FMDV antiviral inconclusive, HCMV antiviral -101.7
CCCCCc1c(C)nc(Nc2ccc(F)cc2)[nH]c1=O	FMDV antiviral inconclusive, HCMV antiviral -70.1
C[C@@H](/C=C\c1cccc(Oc2ccc(F)cc2)c1)N(O)C(N)=O	none (no result: RE007 growth inh, Sm TGR block, TbPYK inhibitor, HCMV antiviral)
COc1ccnc(CSC(N)=Nc2ccc(F)cc2)c1	RE007 growth inh inconclusive, Sm TGR block 44.7µM, FBPA Giardia inh inconclusive, TbPYK inhibitor inconclusive
CC1CCc2c(sc(NC(=O)Cn3nnc(-c4ccc(C(F)(F)F)cc4)n3)c2C#N)C1 (stereo unspecified)	none (no result: RE007 growth inh, FBPA Giardia inh)
Cc1c(C(=O)NCc2ccc(Cl)c(Cl)c2)sc(=O)n1Cc1ccc(S(=O)(=O)N(C)C)cc1	FMDV antiviral 22.4µM (no result: Sm TGR block, FBPA Giardia inh)
COc1ccc(N2CC(NC(=O)c3ccc4c(c3)OCO4)CC2=O)cc1OC (stereo unspecified)	none (no result: RE007 growth inh, FBPA Giardia inh)

From PubChem BioAssay
